{"source": "ChEMBL document CHEMBL3988442", "about": "“University of Dundee, Small-Polar-MMV Screening Library” (2021)", "target": "T1, Methionyl-tRNA synthetase, putative (Leishmania donovani (strain BPK282A1)) (UniProt E9BF75)", "T1 sequence (whole entry)": "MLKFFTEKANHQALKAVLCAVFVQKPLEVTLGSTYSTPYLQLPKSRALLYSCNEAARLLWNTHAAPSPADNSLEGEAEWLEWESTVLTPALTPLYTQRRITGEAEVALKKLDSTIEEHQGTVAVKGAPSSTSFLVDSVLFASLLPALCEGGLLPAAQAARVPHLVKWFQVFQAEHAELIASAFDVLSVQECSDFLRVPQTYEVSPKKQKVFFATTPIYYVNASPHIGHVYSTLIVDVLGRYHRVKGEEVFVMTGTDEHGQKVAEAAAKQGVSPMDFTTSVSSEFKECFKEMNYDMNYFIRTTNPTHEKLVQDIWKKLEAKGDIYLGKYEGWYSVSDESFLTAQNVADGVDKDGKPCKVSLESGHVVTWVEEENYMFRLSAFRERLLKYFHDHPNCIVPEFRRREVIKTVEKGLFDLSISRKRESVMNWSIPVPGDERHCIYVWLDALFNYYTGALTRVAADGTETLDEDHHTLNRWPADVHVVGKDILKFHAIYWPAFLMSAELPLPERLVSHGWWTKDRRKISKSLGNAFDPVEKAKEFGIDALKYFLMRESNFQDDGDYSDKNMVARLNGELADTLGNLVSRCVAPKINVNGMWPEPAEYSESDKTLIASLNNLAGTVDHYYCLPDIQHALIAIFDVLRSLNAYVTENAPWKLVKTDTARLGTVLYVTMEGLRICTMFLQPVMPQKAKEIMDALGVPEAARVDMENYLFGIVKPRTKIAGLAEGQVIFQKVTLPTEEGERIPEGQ", "experiment": "Leishmania donovani Methionine tRNA synthetase (LdMetRS):v7. Dose response assay", "assay_type": "functional", "parameters": "conc 80 nM, time 150 minutes", "data": [{"molecule": "CC(C)C[C@H](N)COc1ccc(Cl)cc1C(=O)c1ccccc1", "values": [{"measurement": "PXC50", "setting": "MAX_EFFECT 7.036247335", "result": "< 4"}, {"measurement": "PXC50", "setting": "MAX_EFFECT 9.316770186", "result": "< 4"}]}, {"molecule": "Cc1nn(C)cc1-c1cc(C(F)(F)F)nc(NC2CCCCC2)n1", "values": [{"measurement": "PXC50", "setting": "MAX_EFFECT 7.049608355", "result": "< 4"}, {"measurement": "PXC50", "setting": "MAX_EFFECT 12.01044386", "result": "< 4"}]}, {"molecule": "CCNC(=O)C1CCCN(c2nc(C)nc3sc4c(c23)CCC4)C1", "note": "(stereo not given)", "values": [{"measurement": "PXC50", "setting": "MAX_EFFECT 7.25388601", "result": "< 4"}, {"measurement": "PXC50", "setting": "MAX_EFFECT 9.574468085", "result": "< 4"}]}, {"molecule": "Nc1noc2ccc(-c3cnc4ccc(NCc5ccccn5)nn34)cc12", "values": [{"measurement": "PXC50", "setting": "MAX_EFFECT 7.291666667", "result": "< 4"}, {"measurement": "PXC50", "setting": "MAX_EFFECT 11.84210526", "result": "< 4"}]}, {"molecule": "CNC(=O)CNc1nc(CN2CCCCC2)nc2sc3c(c12)CCC3", "values": [{"measurement": "PXC50", "setting": "MAX_EFFECT 7.304785894", "result": "< 4"}, {"measurement": "PXC50", "setting": "MAX_EFFECT 12.46819338", "result": "< 4"}]}, {"molecule": "CCc1nc(N2CCN(CC)CC2)c2cc(CC)sc2n1", "values": [{"measurement": "PXC50", "setting": "MAX_EFFECT 7.407407407", "result": "< 4"}, {"measurement": "PXC50", "setting": "MAX_EFFECT 9.066666667", "result": "< 4"}]}, {"molecule": "Cc1nc(N2CC[C@@H](O)C2)c2c3c(sc2n1)CCCC3", "values": [{"measurement": "PXC50", "setting": "MAX_EFFECT 8.838383838", "result": "< 4"}, {"measurement": "PXC50", "setting": "MAX_EFFECT 10.20408163", "result": "< 4"}]}, {"molecule": "Cc1nn(C)cc1-c1cc(C(F)(F)F)nc(NC2CCN(C)CC2)n1", "values": [{"measurement": "PXC50", "setting": "MAX_EFFECT 9.138381201", "result": "< 4"}, {"measurement": "PXC50", "setting": "MAX_EFFECT 9.921671018", "result": "< 4"}]}, {"molecule": "OB1OC(CN2CCOCC2)c2ccccc21", "note": "(stereo not given)", "values": [{"measurement": "PXC50", "setting": "MAX_EFFECT 9.245283019", "result": "< 4"}, {"measurement": "PXC50", "setting": "MAX_EFFECT 9.589041096", "result": "< 4"}]}, {"molecule": "Cc1nc(N2CCN(CCO)CC2)c2c(-c3cccs3)csc2n1", "values": [{"measurement": "PXC50", "setting": "MAX_EFFECT 9.693877551", "result": "< 4"}, {"measurement": "PXC50", "setting": "MAX_EFFECT 12.37373737", "result": "< 4"}]}, {"molecule": "Cn1ccnc1CN1CCC(F)(F)C2(CCN(c3cccnc3)C2)C1", "note": "(stereo not given)", "values": [{"measurement": "PXC50", "setting": "MAX_EFFECT 9.719626168", "result": "< 4"}, {"measurement": "PXC50", "setting": "MAX_EFFECT 11.33786848", "result": "< 4"}]}, {"molecule": "Cc1sc2nc(CN(C)Cc3ccc(C(F)(F)F)cc3)nc(N)c2c1C", "values": [{"measurement": "PXC50", "setting": "MAX_EFFECT 10.05291005", "result": "< 4"}, {"measurement": "PXC50", "setting": "MAX_EFFECT 12.8", "result": "< 4"}]}, {"molecule": "COc1ccc(C(=O)[C@H]2C[C@@H]2CN(Cc2ccccn2)Cc2ccccn2)cc1", "values": [{"measurement": "PXC50", "setting": "MAX_EFFECT 11.1627907", "result": "< 4"}, {"measurement": "PXC50", "setting": "MAX_EFFECT 16.55011655", "result": "< 4"}]}, {"molecule": "CN(c1ncnc2sccc12)C1CCCN(c2cccnn2)C1", "note": "(stereo not given)", "values": [{"measurement": "PXC50", "setting": "MAX_EFFECT 11.26760563", "result": "< 4"}, {"measurement": "PXC50", "setting": "MAX_EFFECT 18.33333333", "result": "< 4"}]}, {"molecule": "CCc1nc(N2CCN(c3ncccn3)CC2)c2cc(C)sc2n1", "values": [{"measurement": "PXC50", "setting": "MAX_EFFECT 13.86666667", "result": "< 4"}, {"measurement": "PXC50", "setting": "MAX_EFFECT 15.34391534", "result": "< 4"}]}, {"molecule": "Nc1noc2ccc(-c3cnc4ccc(NCc5cccnc5)nn34)cc12", "values": [{"measurement": "PXC50", "setting": "MAX_EFFECT 15.26717557", "result": "< 4"}, {"measurement": "PXC50", "setting": "MAX_EFFECT 15.78947368", "result": "< 4"}]}, {"molecule": "CCOC(=O)c1sc2nc(CN3CCCCC3)nc(NC3CC3)c2c1C", "values": [{"measurement": "PXC50", "setting": "MAX_EFFECT 16.58291457", "result": "< 4"}, {"measurement": "PXC50", "setting": "MAX_EFFECT 18.42751843", "result": "< 4"}]}, {"molecule": "Nc1noc2ccc(-c3cnc4ccc(NCC5CCCO5)nn34)cc12", "note": "(stereo not given)", "values": [{"measurement": "PXC50", "setting": "MAX_EFFECT 19.33842239", "result": "< 4"}, {"measurement": "PXC50", "setting": "MAX_EFFECT 25.0", "result": "< 4"}]}, {"molecule": "CC(C)(C)OC(=O)N1CCN(c2ccc3ccc(C(=O)NC4CCCC4)cn23)CC1", "values": [{"measurement": "PXC50", "setting": "MAX_EFFECT 20.86513995", "result": "< 4"}, {"measurement": "PXC50", "setting": "MAX_EFFECT 27.19298246", "result": "< 4"}]}, {"molecule": "CCN(CC)C(=O)CN(C)c1nc(C)nc2sc(-c3ccccc3)cc12", "values": [{"measurement": "PXC50", "setting": "MAX_EFFECT 23.46666667", "result": "< 4"}, {"measurement": "PXC50", "setting": "MAX_EFFECT 30.15873016", "result": "< 4"}]}, {"molecule": "CCC(CO)Nc1nc(CSc2ccccc2)nc2sc(C)c(C)c12", "note": "(stereo not given)", "values": [{"measurement": "PXC50", "setting": "MAX_EFFECT 23.49726776", "result": "< 4"}, {"measurement": "PXC50", "setting": "MAX_EFFECT 24.06417112", "result": "< 4"}]}, {"molecule": "C[C@@H](Oc1cc(-n2cnc3cc(N)ccc32)sc1C(N)=O)c1ccccc1Cl", "values": [{"measurement": "PXC50", "setting": "MAX_EFFECT 24.18604651", "result": "< 4"}, {"measurement": "PXC50", "setting": "MAX_EFFECT 25.87412587", "result": "< 4"}]}, {"molecule": "CS(=O)(=O)N1CCN(c2ccc3ccc(C(=O)NCCO)cn23)CC1", "values": [{"measurement": "PXC50", "setting": "MAX_EFFECT 34.44976077", "result": "< 4"}, {"measurement": "PXC50", "setting": "MAX_EFFECT 46.06946984", "result": "< 4"}]}, {"molecule": "O=C(NC1CCCC1)c1ccc2ccc(N3CCCCC3)n2c1", "values": [{"measurement": "PXC50", "setting": "MAX_EFFECT 36.52968037", "result": "< 4"}, {"measurement": "PXC50", "setting": "MAX_EFFECT 39.81132075", "result": "< 4"}]}, {"molecule": "Cc1nc(N2CCN(C(=O)C3CC3)CC2)c2c3c(sc2n1)CC(C)CC3", "note": "(stereo not given)", "values": [{"measurement": "PXC50", "setting": "MAX_EFFECT 43.2160804", "result": "< 4"}, {"measurement": "PXC50", "setting": "MAX_EFFECT 47.91154791", "result": "< 4"}]}, {"molecule": "CS(=O)(=O)Nc1cccc2c(=O)cc(C(=O)NCC3(O)CCCCC3)oc12", "values": [{"measurement": "PXC50", "setting": "MAX_EFFECT 2.53968254", "result": "< 4"}, {"measurement": "PXC50", "setting": "MAX_EFFECT 4.743083004", "result": "< 4"}]}, {"molecule": "NS(=O)(=O)c1ccc(Cl)cc1Cl", "values": [{"measurement": "PXC50", "setting": "MAX_EFFECT 7.991360691", "result": "< 3"}, {"measurement": "PXC50", "setting": "MAX_EFFECT 11.97718631", "result": "< 3"}]}, {"molecule": "Cc1sc2nc(CN3CCCC3)nc(NC3CCCC3)c2c1C", "values": [{"measurement": "PXC50", "setting": "MAX_EFFECT 34.69387755", "result": "< 4"}, {"measurement": "PXC50", "setting": "MAX_EFFECT 40.15151515", "result": "< 4"}]}, {"molecule": "Cc1cc(C(=O)NC2CCCC2)cn2c(N3CCN(S(C)(=O)=O)CC3)ccc12", "values": [{"measurement": "PXC50", "setting": "BOTTOM 3.715191159, HILLSLOPE 1.052339001, MAX_EFFECT 54.38596491, TOP 65.94212945", "result": 4.67}, {"measurement": "PXC50", "setting": "MAX_EFFECT 46.875", "result": "< 4"}]}, {"molecule": "Cc1nc(N2CC[C@@H](O)C2)c2c(-c3cccs3)csc2n1", "values": [{"measurement": "PXC50", "setting": "MAX_EFFECT -2.07253886", "result": "< 4"}, {"measurement": "PXC50", "setting": "MAX_EFFECT -3.723404255", "result": "< 4"}]}]}
